Most compounds without a hit are left out; they make up all but 5.2% or so of the library.
PLK1 PBD block – inhibitors of human PLK1 polo-box domain binding | Potency, µM, most hits filed as inhibitors | Plk1 PBD binding of FITC phosphopeptide, fluorescence polarization | P53350 | AID 720504 | 360,000 tested, 2.8% active; further: series mostly up to about 57 µM; nearly all actives have a fitted effect of over 65% in size
rTrxR1 inhibitor – inhibitors of rat thioredoxin reductase 1; recombinant rTrxR1, NADPH fluorescence consumption, selenite substrate; Potency, µM (doses to about 114 µM), usual class: inhibitors; AID 588453; 390,000 tested, 1% active; O89049; further: nearly all actives have a fitted effect of over 65% in size
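Rat TrxR1 (90 nM in the dispensed reagent) was pre-reduced with 400 uM NADPH for 5 min at room temperature, then incubated with compound for 15 min. After 400 uM selenite was added, NADPH fluorescence (Ex 340/Em 450 nm) was followed for 8 min.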
TrxR1 substrate – is turned over as a substrate by rat TrxR1; Potency, µM (highest dose often 114 µM); 390,000 tested, 0.01% active; purified TrxR1 substrate turnover, NADPH consumption readout; further: nearly all actives have a fitted effect of over 50% in size
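Rat TrxR1, dispensed at 90 nM, was prereduced with 400 uM NADPH (final) for 5 min at ~22 deg C, then incubated with compound 15 min before 400 uM selenite. A first-read NADPH fluorescence drop versus no-compound background flagged substrates.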
IDH1 R132H inh – blocks human mutant IDH1 R132H enzyme; IDH1-R132H enzyme, NADPH consumption, diaphorase/resazurin fluorescence; 390,000 tested, 0.093% active; Potency, µM (series often up to 76.6 µM), usual class: inhibitors; further: nearly all actives have a fitted effect of over 65% in size
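IDH1-R132H (0.5 ug/mL) preincubated 30 min with compound, then NADPH (0.016 mM) and alpha-KG (2 mM) added; 80 min at RT, pH 7.5. Remaining NADPH coupled via diaphorase/resazurin to fluorescence (540/590 nm); concentration-response curves normalized to no-enzyme control.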
VDR inhibitor – vitamin D3 receptor (human) inhibition | P11473 | VDR-SRC2-3 peptide fluorescence polarization, 2 h | 400,000 tested, 0.93% active | Potency, µM, hits mostly inhibitors
Target sequence (P11473 whole entry, looked up): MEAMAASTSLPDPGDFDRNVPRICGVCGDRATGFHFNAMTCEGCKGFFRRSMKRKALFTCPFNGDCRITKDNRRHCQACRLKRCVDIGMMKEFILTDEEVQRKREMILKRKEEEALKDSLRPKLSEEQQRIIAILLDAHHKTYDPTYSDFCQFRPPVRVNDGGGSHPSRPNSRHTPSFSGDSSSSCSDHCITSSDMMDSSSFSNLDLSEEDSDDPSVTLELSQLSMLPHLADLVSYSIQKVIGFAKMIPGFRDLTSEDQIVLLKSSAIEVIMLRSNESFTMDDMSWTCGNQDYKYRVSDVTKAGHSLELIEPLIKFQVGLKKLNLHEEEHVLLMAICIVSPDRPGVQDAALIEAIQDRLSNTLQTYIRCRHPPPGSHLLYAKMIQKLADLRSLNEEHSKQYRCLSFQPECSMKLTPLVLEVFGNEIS
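Reagent solutions, kept cold and dark, are dispensed first; compounds are then pinned in at 23 nl, plates briefly spun, and incubated 2 h at ambient temperature. Inhibition of VDR–SRC2-3 peptide binding is read by fluorescence polarization.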
Sfp inh – Sfp phosphopantetheinyl transferase inhibition | Q9F4F7 | Biochemical Sfp PPTase activity, qHTS | Potency, µM, usual class: inhibitors | 310,000 tested, 3.5% active | AID 1490;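 further: the enzyme is Sfp with the accession as filed and its product quenches rhodamine fluorescence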
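After 15 min at room temperature with compound, 15 nM Sfp received 5 uM rhodamine-CoA plus 12.5 uM BHQ-2-ybbR (50 mM Hepes pH 7.6, 10 mM MgCl2). Rate came from the fluorescence difference over 30 min, ex 525/em 598 nm.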
Each line names hits and unclear results; the compound was inactive in the other large screens. The call rests on the fitted dose curve; in most records, active means well fitted curve in the direction sought with a large enough effect; inconclusive means small, poorly fitted or top-dose-only effect, or another doubt; inactive means no such curve, though single readings can be large; an effect the other way counts as inactive or inconclusive.

Cc1cc2c(cc1S(=O)(=O)N1CCN(c3cccc(C(F)(F)F)c3)CC1)OCC(=O)N2	PLK1 PBD block 21µM, VDR inhibitor inconclusive
CCOC(=O)c1c(NC(=S)Nc2ccc(OCC)cc2)sc2c1CCN(C)C2	PLK1 PBD block inconclusive, rTrxR1 inhibitor inconclusive, Sfp inh 16µM
Cc1ccc(CSCC(=O)N2CCOCC2)cc1	PLK1 PBD block 2.99µM
O=[N+]([O-])c1cccc(/C=N/NC2=NS(=O)(=O)c3ccccc32)c1	PLK1 PBD block 26.7µM
CCCc1cc(=O)[nH]c(SCC(=O)c2ccc3c(c2)NC(=O)CO3)n1	VDR inhibitor inconclusive
Cc1ccc(NC(=O)c2c(C)oc3ncnc(N4CCCCC4)c23)c(C)c1	none (no result: PLK1 PBD block, Sfp inh)
O=C(NCc1ccccc1Cl)c1ccc(Cn2c(=O)c3cccn3c3cccnc32)cc1	none (no result: PLK1 PBD block, Sfp inh)
COC(=O)[C@H](COC(C)(C)C)NC(=O)O[C@@H]1C(=O)c2ccc(OC)cc2O[C@H]1c1cccc(C(F)(F)F)c1	none (no result: PLK1 PBD block, rTrxR1 inhibitor, TrxR1 substrate, IDH1 R132H inh)
COc1ccc(Cc2nn3c(Cn4nnc5ccccc54)nnc3s2)cc1	PLK1 PBD block 21µM, VDR inhibitor inconclusive, Sfp inh 16µM
CCOc1cc(CNc2ccc(O)cc2)ccc1OCc1ccc(Cl)cc1Cl	rTrxR1 inhibitor 28µM, VDR inhibitor 32µM, Sfp inh inconclusive
O=C1/C(=C\c2ccc(O)c(O)c2)C(c2ccccc2)=NN1c1ccccc1	PLK1 PBD block 15µM, rTrxR1 inhibitor inconclusive, Sfp inh 50µM
CCN(CC)S(=O)(=O)c1cccc(-c2nnc(SCC(=O)NC)n2N)c1	none
CC(=O)Oc1ccc2nc(-c3ccco3)oc(=O)c2c1	PLK1 PBD block 26.7µM, VDR inhibitor inconclusive
CC(=O)N1CCc2cc(Br)cc(S(=O)(=O)NCCc3ccc(Cl)cc3)c21	none (no result: PLK1 PBD block, Sfp inh)
CCOC(=O)c1ccccc1Nc1cc(C)nc2nc(C)nn12	none
CC(C)C[C@H](NC(=O)[C@H]1O[C@@H]1C(=O)O)C(=O)NCCCCN=C(N)N	none (no result: PLK1 PBD block, rTrxR1 inhibitor, TrxR1 substrate, IDH1 R132H inh)
Cc1ccc(N2CCN(C(=O)c3ccccc3NC(=O)/C=C\C(=O)O)CC2)cc1	rTrxR1 inhibitor 50µM
Cc1cccc(/N=C/c2c(C)[nH]n(-c3ccccc3)c2=O)n1	none
Cc1nn(C)c(Cl)c1S(=O)(=O)N(Cc1ccco1)c1ncnc2nc[nH]c12	none (no result: PLK1 PBD block, IDH1 R132H inh, Sfp inh)
COCCn1c(C)cc(C(=O)CSc2nc3nc(C)cc(C)n3n2)c1C	none
Cc1ccnc2nc(C(=O)OCC(=O)N(Cc3ccccc3)C(C)(C)C)nn12	none (no result: Sfp inh)
NC(=O)Cn1c(O)c(N=NC(=O)CNC(=O)/C=C/c2ccccc2)c2ccccc21	none
CCC(C)C(NC(=O)C(Cc1ccc(O)cc1)NC(=O)C(N)C(C)C)C(=O)NC(Cc1cnc[nH]1)C(=O)N1CCCC1C(=O)NC(Cc1ccccc1)C(=O)O (stereo not drawn)	none (no result: PLK1 PBD block, rTrxR1 inhibitor, TrxR1 substrate, IDH1 R132H inh)
CCNc1ccc2noc3c2c1C(=O)c1ccccc1-3	PLK1 PBD block 1.1µM
CC(C)CCNC(=O)CN1C(=O)CSc2ccc(S(=O)(=O)N3CCC(C)CC3)cc21	none (no result: PLK1 PBD block, Sfp inh)
O=C(O)c1ccc(N/N=C/c2cn(Cc3ccccc3F)c3ccccc23)cc1	PLK1 PBD block 30µM, Sfp inh inconclusive
COc1cccc(Cn2c(=O)n(-c3ccccc3C)c(=O)c3c2c2cc(C)ccc2n3C)c1	none (no result: PLK1 PBD block, Sfp inh)
O=C(Cc1cc(=O)oc2cc(O)ccc12)NC(Cc1ccc(Cl)cc1)C(=O)O (stereo not drawn)	PLK1 PBD block 30µM, rTrxR1 inhibitor inconclusive, VDR inhibitor inconclusive
COc1ccc(S(=O)(=O)NCc2cccnc2)cc1C(=O)Nc1ccccc1	none
O=C(CSc1nnc(-c2ccco2)n1Cc1ccccc1)OC1CCCCC1	none
Cc1nc2nc(-c3cccs3)cn2nc1C	PLK1 PBD block 29.9µM
Cc1cccc(-c2nc(CN3CCCC(C(=O)NCCc4ccc(Cl)cc4)C3)c(C)o2)c1 (stereo not drawn)	none (no result: PLK1 PBD block, Sfp inh)
O=C(CN(Cc1ccccc1)C(=O)CSc1nnc(COc2ccccc2)o1)NC1CCCC1	PLK1 PBD block inconclusive, Sfp inh 79µM
NS(=O)(=O)c1ccc(NC(=S)NCc2ccco2)cc1	PLK1 PBD block 26.7µM, VDR inhibitor inconclusive, Sfp inh 20µM
COc1cccc2sc3cc(NCc4ccc(C)o4)ccc3c(=O)c12	rTrxR1 inhibitor 79µM, VDR inhibitor 89µM (no result: Sfp inh)

Compound activity (PubChem)
